Compound activity (PubChem BioAssay)
A selection: hits, their analogues and other compounds. The true share with any hit is near 1.5%.
DUSP1 inh: human dual specificity phosphatase 1 inhibition; recombinant MKP-1, OMFP hydrolysis fluorescence; inhibition, %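 (compounds tested at a single concentration somewhere between 10 and 100 µM)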; actives 0.15% (n = 65,000); P28562;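 active = inhibition above about 50%, limit read from the data; inconclusive = inhibition over screen mean plus 3 SD, below that limit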;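 also: 0% = DMSO max control wells and 100% = wells with enzyme stopped by NaOH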
SKBR3 24h inh: SK-BR-3 proliferation inhibitors. SK-BR-3 viability, CellTiter-Glo ATP luminescence, 24 h; hits give low values. AID 847. viability, % at 10 µM. actives 0.47% (n = 41,000);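 active = viability at or below the median of all test compounds minus 3 SD, in both replicates if run twice, cut at about 45% in these data; inconclusive = duplicate replicates that disagree with each other; inactive = viability above that cutoff in every replicate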;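 also: 100% = median untreated cell wells and 0% = median positive control drug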
Cdc25B inh: human M-phase inducer phosphatase 2 inhibition. actives 0.1% (n = 65,000). P30305. recombinant Cdc25B, OMFP fluorescence Ex485/Em525. inhibition, %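 (compounds tested at 10 µM final in the well)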; in the data active = inhibition above about 50%
Target sequence (P30305 whole entry, looked up): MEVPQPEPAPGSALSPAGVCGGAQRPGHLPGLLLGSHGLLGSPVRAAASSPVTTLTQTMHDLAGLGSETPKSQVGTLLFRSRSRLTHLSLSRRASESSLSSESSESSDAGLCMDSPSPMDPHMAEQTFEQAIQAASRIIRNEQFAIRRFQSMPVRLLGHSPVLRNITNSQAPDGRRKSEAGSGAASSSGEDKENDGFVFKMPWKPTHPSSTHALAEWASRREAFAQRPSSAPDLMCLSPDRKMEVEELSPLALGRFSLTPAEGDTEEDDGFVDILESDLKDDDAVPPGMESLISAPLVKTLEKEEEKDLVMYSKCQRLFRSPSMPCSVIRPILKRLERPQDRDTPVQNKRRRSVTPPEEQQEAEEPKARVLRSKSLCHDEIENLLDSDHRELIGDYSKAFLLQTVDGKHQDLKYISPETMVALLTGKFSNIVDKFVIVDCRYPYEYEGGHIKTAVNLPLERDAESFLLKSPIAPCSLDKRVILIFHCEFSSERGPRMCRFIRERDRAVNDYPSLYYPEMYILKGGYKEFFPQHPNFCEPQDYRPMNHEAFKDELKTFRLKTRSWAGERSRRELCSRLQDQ
Hsp90 block: displaces geldanamycin probe from tumor Hsp90. P07900. actives 0.35% (n = 64,000). inhibition, % at 30 µM. NCI-N417 lysate Hsp90, Cy3B-geldanamycin FP displacement;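 active = inhibition above 50%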;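 also: 0% = tracer plus lysate wells and 100% = tracer alone without lysate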
HER2 expr 66K: lowers expression of human Her2 kinase | actives 0.69% (n = 65,000) | P04626 | HER2 level % of control, % at 10 µM | SKBR-3 HER2 protein level, AlphaScreen, 18-24 h; hits give low values;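 active = HER2 level under 5% of the carrier-only control; inconclusive = no clear call, values can overlap the other calls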;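 also: 100% = DMSO carrier and 0% = 500 nM PU-H71 HSP90 inhibitor; lower value means stronger loss of Her2 protein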
Starred values were filed as active, the others as inactive; ? = inconclusive; . = not tested or not shown.

SMILES | DUSP1 inh | SKBR3 24h inh | Cdc25B inh | Hsp90 block | HER2 expr 66K
OC[C@H]1O[C@@H](n2cnc3c(NCCc4ccccc4)ncnc32)C(O)[C@H]1O (stereo partly specified) | . | . | . | 0 | .
Nc1c(S(=O)(=O)c2cccc(Cl)c2)c2nc3ccccc3nc2n1/N=C/c1ccc(O)c(O)c1 | 33 | 2.7* | 26 | 59* | -13*
C=C(C)COc1ccc(-c2[nH]ncc2Oc2cccc(OC)c2)c(O)c1 | 8 | 87 | -5 | -2 | 52
Cc1ccc(C(c2sc3nc(C)nn3c2O)N2CCN(c3ccccc3F)CC2)cc1 (stereo unspecified) | 10 | 93 | 9 | 1 | -18*
COc1ccc(CCn2c(=N)c(C#N)cc3c(=O)n4ccccc4nc32)cc1 | 2 | 86 | 14 | -5 | 164
O=C(NCC(=O)N(CCc1ccccc1)C(C(=O)NC1CCCC1)c1cccnc1)c1ccco1 (stereo unspecified) | 14 | 71 | 6 | -1 | -19*
CC(C)Cn1c(=O)c(C(=O)Nc2cnccn2)c(O)c2ccccc21 | 16 | 102 | 4 | -5 | 34
COc1ccccc1-c1cc(C(F)(F)F)nc(S(=O)(=O)CCCC(=O)NC(C)C)n1 | -9 | 91 | -13 | 2 | -13*
O=C(Nc1ccc(N2CCOCC2)cc1)c1cnsn1 | -7 | 89 | -10 | 10 | 119
CCn1nnc(-c2ccccc2NC(=O)c2ccc(-n3cnnn3)cc2)n1 | 12 | 90 | 2 | -1 | 97
O=C(c1cccn2c(=O)c3ccc(Cl)cc3nc12)N1CCN(Cc2ccc3c(c2)OCO3)CC1 | 64* | . | -6 | 2 | 105
CC(C)Cn1c(=O)c(C(=O)Nc2ccncc2)c(O)c2ccccc21 | 22 | 98 | 6 | 4 | -13*
O=C(c1cc2nc3c(c(C(F)(F)F)n2n1)CCc1ccccc1-3)N1CCN2CCCC2C1 (stereo unspecified) | -1 | 77 | -12 | -4 | 90
CC(C)Oc1ccc(C2c3c(oc4ccccc4c3=O)C(=O)N2CCCN2CCOCC2)cc1 (stereo unspecified) | 20 | 90 | 3 | 0 | 68
Cc1ccc(Oc2ccccc2)c(NC=O)c1 | 3 | 36* | -16 | . | 109
COc1cccc(N2CCN(c3c4c(nc5ncnn35)CCC4)CC2)c1 | 2 | 25* | -18 | -1 | 110
COCCNC(=O)c1ccccc1NC(=O)c1ccc(OC)c(OC)c1 | 3 | 81 | -10 | -1 | 183
O=C(c1cc2cc3ccc(Cl)cc3nc2o1)N1CCN(Cc2ccc3c(c2)OCO3)CC1 | -4 | . | 12 | 0 | 86
COc1ccccc1-c1cc(C(F)(F)F)nc(N2CCCC2)n1 | 2 | 66 | -5 | . | 124
CN(CC(=O)NC(=O)NCc1ccco1)Cc1nc2ccccc2c(=O)[nH]1 | 31 | . | 5 | -2 | -33*
O=C1c2ccccc2C(Nc2ccc3c(c2)OCO3)N1Cc1ccc2c(c1)OCO2 (stereo unspecified) | -2 | . | -3 | 51* | 102
CCCCN(CCCC)S(=O)(=O)c1ccc(C(=O)Nc2nnc(COC)o2)cc1 | 10 | 56 | 0 | -3 | -17*
COc1cc(NCCC(=O)O)c2ncccc2c1 | . | . | . | 0 | .
CCOc1ccc(CC(=O)Nc2c(C(N)=O)oc3ccccc23)cc1OCC | -7 | 34* | -2 | -2 | 112
COc1ccccc1-c1cc(C(F)(F)F)nc(S(=O)(=O)CCCC(=O)N2CCCCC2C)n1 (stereo unspecified) | 16 | 38* | -10 | 1 | -17*
SMILES | DUSP1 inh | SKBR3 24h inh | Cdc25B inh | Hsp90 block | HER2 expr 66K
COc1ccc(Cl)c(Cn2c(NCc3ccco3)nc3c2c(=O)n(C)c(=O)n3C)c1 | 12 | 81 | -8 | -14 | -26*
O=C(NCc1cccs1)C1CCN(S(=O)(=O)c2cccc3cccnc23)CC1 | 3 | . | -7 | -3 | 105
CCCOC(=O)CN1C(=O)c2ccccc2C1=O | 29 | 91 | 7 | -4 | 92
Cc1ccc(C(c2sc3nc(C)nn3c2O)N2CCN(CCO)CC2)cc1 (stereo unspecified) | 13 | . | -3 | -3 | 71
N=C1Sc2ccccc2C2=NCCCN12 | . | . | . | -2 | .
CCOC(=O)Cc1csc(NC(=O)COc2ccc(OC)cc2)n1 | 1 | . | -8 | 2 | 4.1*
COCc1cc(C)nc(SCC(=O)c2ccc(O)c(O)c2)c1C#N | 21 | 97 | -11 | 29 | 87
CCOc1cc(C(=O)NCCOC)ccc1OC | -1 | 114 | 0 | -15 | -8.0*
CCn1cc(S(=O)(=O)CC(=O)N2CCc3ccccc32)c2ccccc21 | 18 | . | -13 | -5 | 1.6*
Cc1cc2oc(=O)cc(CN3CCC(C)CC3)c2c(C)c1Cl | -9 | 90 | -8 | 0 | 107
COc1ccc(/C=C/C(O)=C2/C(=O)N(C)C3(C)CC2c2ccccc2O3)cc1 (stereo unspecified) | 2 | . | -9 | 1 | -6.0*
O=C1CC(N2CCSCC2)C(=O)N1CCc1ccccc1 (stereo unspecified) | 3 | 77 | -6 | -6 | 96
CCOC(=O)c1ccc(N=c2sc(C(=O)OC)cc(=O)n2Cc2ccco2)cc1 | -10 | . | -12 | -3 | 2.9*
O=C(Nc1nnc(CC(=O)N2CCCC2)s1)c1cnccn1 | 7 | 90 | -4 | . | 136
COc1ccc(-n2nnnc2S(=O)(=O)CC(=O)N2CCCCC2)cc1 | -2 | . | -12 | -2 | -29*
Cc1ccc2oc3c(c(=O)c2c1)C(c1cccc(Br)c1)N(Cc1ccco1)C3=O (stereo unspecified) | 15 | 91 | 7 | 0 | 64
Cc1nn(-c2ccc(Cl)cc2)c2[nH]c(=O)c(CNCc3ccc4c(c3)OCO4)cc12 | 32 | 65 | -1 | 0 | -19*
Cc1ccc(C2C(C(=O)c3cc4ccccc4o3)=C(O)C(=O)N2CCCN(C)C)cc1 (stereo unspecified) | -28 | 102 | 25 | -6 | 110
Cn1c(=O)cc(OCCCC(=O)NCc2ccc3c(c2)OCO3)c2ccccc21 | 14 | . | 0 | 1 | 101
C#CCOC(=O)c1ccccc1C(=O)OCC#C | -10 | 86 | -16 | -2 | -22*
Cc1cccc(C)c1NC(=O)C(c1ccccc1)N1CCC2(CC1)OCCO2 (stereo unspecified) | -10 | 34* | -6 | 0 | 83
COc1ccc(-n2nnc3c(SCC(=O)NCC4CCCO4)ncnc32)cc1 (stereo unspecified) | -2 | . | -9 | -6 | -0.9*
Cc1ccc(N(C(=O)C2CCC(=O)N2)C2(C(=O)NC3CCCCC3)CCCCC2)cc1 (stereo unspecified) | 8 | 86 | -13 | 1 | 87
